According to PubChem BioAssay AID588453 (National Center for Advancing Translational Sciences (NCATS), 2011):
In all, about 390,000 compounds went through this assay and about 4,000 (1%) were called active. Not shown: some 4% with an inconclusive outcome. What follows is part of a selection rich in actives, with near analogues and random picks from the rest. Where a call stands in place of a potency, no number is given. Values without a mark were called inactive. Calls follow the shape of the dose curve; as a rule, active = well fitted inhibition curve with a large enough effect; inconclusive = small, poorly fitted or top-dose-only effect; inactive = no such curve, though single readings can be large or run the other way.

The molecules below were run against Thioredoxin reductase 1, cytoplasmic (Rattus norvegicus) (UniProt O89049) (assay: qHTS Assay for Inhibitors of Mammalian Selenoprotein Thioredoxin Reductase 1 (TrxR1): qHTS). Conditions: recombinant rTrxR1, NADPH fluorescence consumption, selenite substrate; series mostly up to 114 µM.
Sequence of Thioredoxin reductase 1, cytoplasmic (Rattus norvegicus) (O89049 whole entry, looked up): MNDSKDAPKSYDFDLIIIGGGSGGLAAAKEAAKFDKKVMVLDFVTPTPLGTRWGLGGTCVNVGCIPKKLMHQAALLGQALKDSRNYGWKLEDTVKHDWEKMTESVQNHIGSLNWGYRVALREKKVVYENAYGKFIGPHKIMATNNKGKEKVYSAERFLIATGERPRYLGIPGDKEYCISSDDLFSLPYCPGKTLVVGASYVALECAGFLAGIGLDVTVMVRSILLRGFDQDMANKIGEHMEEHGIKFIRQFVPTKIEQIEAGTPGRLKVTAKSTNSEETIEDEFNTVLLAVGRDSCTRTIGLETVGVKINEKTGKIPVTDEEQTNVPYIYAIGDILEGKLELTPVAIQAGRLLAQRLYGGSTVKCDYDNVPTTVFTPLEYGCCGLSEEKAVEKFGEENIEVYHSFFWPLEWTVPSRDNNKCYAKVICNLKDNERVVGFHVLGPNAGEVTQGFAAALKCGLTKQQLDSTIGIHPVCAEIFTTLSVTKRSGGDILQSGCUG
Method in brief: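 Rat TrxR1 (90 nM in the dispensed reagent) was pre-reduced with 400 uM NADPH for 5 min at room temperature, then incubated with compound for 15 min. After 400 uM selenite was added, NADPH fluorescence (Ex 340/Em 450 nm) was followed for 8 min.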
Also: nearly all actives have a fitted effect of over 65% in size.
Potency is read from the fitted curve at half-maximal effect.

| SMILES | Potency | activity change, negative = inhibition |
| --- | --- | --- |
| COC(=O)c1ccc(NC(=O)CCc2c(C)nn(-c3ccc(N4CCCC4)nn3)c2C)cc1 | inactive | – |
| CN(C)/C=C1\C=C(c2ccccc2)OC1=O | 28.2 µM (active) | – |
| Cc1ccc(NC(=O)c2cc(-c3ccc(C)o3)nc3ccccc23)nc1 | 14.1 µM (active) | – |
| Cc1ccc(C)c(S(=O)(=O)c2nnn3c2nc(N2CCOCC2)c2sccc23)c1 | inactive | – |
| CC(Nc1ccc(-c2nc(-c3ccco3)no2)cc1[N+](=O)[O-])c1ccccc1 (stereo not given) | 44.7 µM (active) | – |
| O=[N+]([O-])c1cc(-c2nc(-c3ccccc3)no2)ccc1NCc1ccco1 | inactive | – |
| Cc1ccc(C)c(NC(CC(=O)c2ccccc2)C(=O)OCC(=O)c2cccs2)c1 (stereo not given) | 44.7 µM (active) | – |
| Oc1c(C=Nc2cccc3nsnc23)ccc2ccccc12 | 39.8 µM (active) | – |
| COc1cc2nc(C#Cc3nc4cc(OC)c(OC)cc4[nH]3)[nH]c2cc1OC | inactive | – |
| COc1cccc(CNC(=O)c2ccc3c(Cl)c4c(nc3c2)CCCC4)c1 | inactive | – |
| O=C(NCc1ccco1)c1ccc(NS(=O)(=O)c2cccc([N+](=O)[O-])c2)cc1 | inactive | – |
| Cc1ccc2ccc3c(c2n1)NS(=O)(=O)c1ccccc1-3 | inactive | – |
| COc1cc(NC(=O)CN2CCN(S(=O)(=O)c3ccc(Br)cc3)CC2)cc(OC)c1 | inactive | – |
| O=C(O)CCc1cccnc1 | inactive | – |
| CCc1ccccc1NS(=O)(=O)c1ccc2nc(-c3ccccc3)[nH]c2c1 | inactive | – |
| Cc1ccc(C)c(NC(=O)Cn2ccn(-c3ccc(F)cc3)c(=O)c2=O)c1 | inactive | – |
| CCOC(=O)c1c(NC(=O)CCl)sc(C(=O)N(CC)CC)c1C | 31.6 µM (active) | – |
| COc1ccc(N2CCN(C(=O)C3CCCN(C(=O)c4cc5sccc5n4C)C3)CC2)cc1 (stereo not given) | inactive | – |
| CN(C)c1cc2c(Nc3ccc4c(cnn4Cc4ccccc4)c3)ncnc2cn1 | inactive | – |
| CCCS(=O)(=O)C(=C1Nc2ccccc2N1)S(=O)(=O)CCC | inactive | – |
| OC[C@H]1O[C@@H](n2cnc3c(N[C@H]4CC5CCC4C5)ncnc32)[C@H](O)[C@@H]1O (stereo not given in full) | inactive | – |
| O=C(CCS(=O)(=O)c1cc(Br)cc2c1N(C(=O)C1CC1)CC2)Nc1ccc(C(F)(F)F)cc1 | inactive | – |

| SMILES | Potency | activity change, negative = inhibition |
| --- | --- | --- |
| Cc1ccc(S(=O)(=O)c2nnn3c2nc(N2CCN(c4ccccc4F)CC2)c2cc(Cl)ccc23)cc1C | inactive | – |
| COc1ccc(CCn2cc3c(c2-c2ccc(Br)cc2)c(=O)n(C)c(=O)n3C)cc1OC | inactive | – |
| O=C(NCCc1ccccc1)c1ccc2c(c1)N(Cc1ccccc1)C(=O)c1ccccc1S2(=O)=O | inactive | – |
| CC1(C)C(=O)Nc2ccccc2N1C(=O)COC(=O)Cn1cnc2ccccc2c1=O | inactive | – |
| CCCn1c(=O)c2[nH]c(-c3ccc(OCC(=O)NCCN)cc3)nc2n(CCC)c1=O | inactive | – |
| CC1CN(C(=O)N2CCC(C(=O)NCc3ccco3)CC2)c2cc(Cl)ccc2O1 (stereo not given) | inactive | – |
| CC1(C)CC(=O)C=C(NCc2ccncc2)C1 | inactive | – |
| CCN(CC(=O)Nc1ccccc1OC)C(=O)Cn1cnc2ccccc2c1=O | inactive | – |
| CC/C=C/C(=O)N1CC2(CC(c3cccc(NC(=O)CC)c3)=NO2)C[C@H]1C(N)=O (stereo not given in full) | inactive | – |
| COc1ccc(CN2CCNC(=O)C2CC(=O)N(C)Cc2ccccn2)cc1OC (stereo not given) | inactive | – |
| O=C(Cn1c(-c2cccs2)cc2ccccc21)NCCc1ccc(Cl)cc1 | inactive | – |
| COc1ccc(CCN2C(=O)CC(N3CCC(C(N)=O)CC3)C2=O)cc1OC (stereo not given) | 22.4 µM (active) | – |
| CCOC(=O)c1c(NC(=O)c2ccc(S(=O)(=O)N3CCCC(C)C3)cc2)sc2c1CCN(C(C)C)C2 (stereo not given) | inactive | – |
| COc1ccc(C)cc1-n1c(-c2ccc(C)cc2)cc2c1CC(C)(C)CC2=O | inactive | – |
| Cc1cccc(Cn2c(=O)n(CCC(=O)NCCc3ccc(Cl)cc3)c(=O)c3sccc32)c1 | inactive | – |
| COc1ccc(CNC(=O)c2cc3c(=O)[nH]c4ccc(C)cc4c3s2)c(OC)c1 | inactive | – |
| CCOc1ccc(C(=O)CCC(=O)NC2=NCCS2)cc1 | inactive | – |
| Cc1ccc(C)n1-c1nnc(N2CCC(C(=O)NCc3ccc(F)cc3)CC2)s1 | inactive | – |
| CSc1nnc(NC(=O)c2nc(S(=O)(=O)Cc3ccc(C)cc3)ncc2Cl)s1 | 15.8 µM (active) | – |
| O=C(COc1ccccc1)OCc1cc(=O)n2nc(-c3cccs3)sc2n1 | – | 18% [at 57.1 µM] |
| COc1ccccc1N1CCN(C(=O)C2CCN(S(=O)(=O)c3c(C)noc3/C=C/c3ccc(C)cc3)CC2)CC1 | inactive | – |
| Cc1nc2ccc(S(=O)(=O)N(CC(=O)Nc3ccc(F)cc3)Cc3ccccc3)cc2s1 | inactive | – |

| SMILES | Potency | activity change, negative = inhibition |
| --- | --- | --- |
| Cc1cc(-c2ccc(C)c(S(=O)(=O)N3c4ccccc4CC3C)c2)on1 (stereo not given) | inactive | – |
| CCc1cc2c(cc3c(=O)n(CC(=O)NCCc4ccc(OC)c(OC)c4)ncn32)s1 | inactive | – |
| Cc1ccc(C)c(Nc2nnc(-c3ccc(C)c(S(=O)(=O)N4CCCCC4)c3)c3ccccc23)c1 | inactive | – |
| CC(C)(C)n1nnnc1C(c1ccc2ncccc2c1)N1CCSCC1 (stereo not given) | inactive | – |
| O=C1COc2ccc(-c3csc(-c4ccc(Cl)cc4)n3)cc2N1 | inactive | – |
| CCOC(=O)C(=Cc1ccccc1OC)C(=O)OCC | 44.7 µM (active) | – |
| CCOc1ccc(C(C)=O)cc1COC(=O)CN1C(=O)NC2(CCCC2)C1=O | 28.2 µM (active) | – |
| CSc1nc(-c2ccc(F)cc2)nc2c1Cc1c(CO)cnc(C)c1O2 | inactive | – |
| Cc1ccc2nc(CNC(=O)c3ccccc3)[nH]c2c1 | inactive | – |
| O=S(=O)(c1ccccc1)c1nc(-c2ccc(Cl)cc2Cl)oc1N1CCCCC1 | inactive | – |
| Cc1cccc(Oc2c([N+](=O)[O-])c(=O)n(C)c3ccccc23)c1 | 3.16 µM (active) | – |
| O=C(NCCN1CCN(C(=O)c2cccc([N+](=O)[O-])c2)CC1)C(=O)NCc1ccc(Cl)cc1 | inactive | – |
| CCOc1ccc(-c2cc3c(=O)n(CC(=O)NCc4ccc(OC)cc4)ccn3n2)cc1 | inactive | – |
| Cc1ccc(C)c(Cn2c(CCCNC(=O)C3CCCCC3)nc3ccccc32)c1 | inactive | – |
| COc1cccc(C(=O)NC2=NC(c3ccc(N(C)C)cc3)CC(=O)N2)c1 (stereo not given) | inactive | – |
| C=C1CCN(C(CC(C)C)C(=O)N2CCOCC2)S(=O)(=O)c2ccccc21 (stereo not given) | inactive | – |
| C[n+]1ccccc1C1CCCC/C1=N\Nc1ccc([N+](=O)[O-])cc1[N+](=O)[O-] (stereo not given) | inactive | – |
| COCCNc1nnc(SCC(=O)NNC(=O)c2ccco2)s1 | inactive | – |
| CCOc1ccccc1NC(=O)CCS(=O)(=O)c1cccc2nsnc12 | inactive | – |
| COC(=O)c1nc(NC(=O)c2ccccc2)n[nH]1 | 56.2 µM (active) | – |
| COCCNC(=O)Nc1ccc2nc(-c3ccco3)c(-c3ccco3)nc2c1 | 3.16 µM (active) | – |
